Compound activity (PubChem)
KinaseGlo FLuc = counter-screen: inhibitors of Kinase-Glo firefly luciferase | Q27757 | Kinase-Glo luciferase, ATP luminescence, 8 min | Potency, µM (series often up to 38.3 µM), for inactives: at the top dose activity change, negative = inhibition, most hits filed as inhibitors | 200,000 compounds, 0.28% hits; further: on the % scale 0 is the no-effect control and ±100 the full control effect; nearly all actives have a fitted effect of over 60% in size
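Compounds were added to a substrate mix at pH 7.2 (50 mM imidazole, 10 uM ATP, within the enzyme's linear range), followed by Kinase-Glo detection reagent; luminescence was measured after 8 minutes at ambient temperature.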
NPC1 promoter act = activators of NPC1 promoter; Huh7 NPC1 promoter luciferase reporter, 24 h; Potency, µM (titrated, usually from 9.22 µM), inactives show top-dose activation, usual class: activators; 320,000 compounds, 2.4% hits; AID 485313; further: % of control where 0% means no effect; nearly all actives have a fitted effect of over 60% in size
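Readout is luciferase luminescence, reflecting NPC1 promoter activation in stably transfected Huh7 cells after 24 h compound exposure at 37 °C in reduced-serum medium with 10% FBS.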
SMN2 splice enh = increases expression of the SMN2 splice variant | Potency, µM (top dose mostly 46.1 µM), inactives show at the highest dose activity change, positive = activation, actives largely listed as activators | AID 1458 | HEK293 SMN2-luciferase splicing reporter, luminescence, 30-36 h | 210,000 compounds, 2.8% hits; further: % of control where 0% means no effect; nearly all actives have a fitted effect of over 55% in size
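HEK293 cells carry an SMN2 minigene-luciferase reporter in which exon 7 inclusion puts luciferase in frame. Cells were seeded at 2000 cells/well, attached for 10-12 hours, then exposed to compounds for 30-36 hours at 37C before ONE-Glo luminescence.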
Rab9 prom act = activates the Rab9 promoter | Huh7 Rab9 promoter-luciferase reporter, luminescence, 24 h | Potency, µM (titrated, usually from 9.22 µM), without a hit: at the highest dose activation, negative = inhibition, actives largely listed as activators | 320,000 compounds, 2.8% hits; further: % of control where 0% means no effect; nearly all actives have a fitted effect of over 60% in size
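Huh7 reporter line, Rab9 promoter upstream of luciferase. Compound exposure 24 h at 37 °C in reduced-serum medium with 10% FBS. Read-out: luminescence.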
FLuc modulator = counter-screen for miR-21 project: firefly luciferase inhibitors or activators; Potency, µM (doses to about 57.5 µM), without a hit: at the top dose activity change, negative = inhibition, usual class: inhibitors; P08659; purified FLuc, Km substrates, luminescence inhibition; AID 588342; 360,000 compounds, 6.9% hits;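 further: plate controls were vehicle for no effect and reference inhibitor for full effect; nearly all actives have a fitted effect of over 55% in size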
Target sequence (P08659 whole entry, looked up): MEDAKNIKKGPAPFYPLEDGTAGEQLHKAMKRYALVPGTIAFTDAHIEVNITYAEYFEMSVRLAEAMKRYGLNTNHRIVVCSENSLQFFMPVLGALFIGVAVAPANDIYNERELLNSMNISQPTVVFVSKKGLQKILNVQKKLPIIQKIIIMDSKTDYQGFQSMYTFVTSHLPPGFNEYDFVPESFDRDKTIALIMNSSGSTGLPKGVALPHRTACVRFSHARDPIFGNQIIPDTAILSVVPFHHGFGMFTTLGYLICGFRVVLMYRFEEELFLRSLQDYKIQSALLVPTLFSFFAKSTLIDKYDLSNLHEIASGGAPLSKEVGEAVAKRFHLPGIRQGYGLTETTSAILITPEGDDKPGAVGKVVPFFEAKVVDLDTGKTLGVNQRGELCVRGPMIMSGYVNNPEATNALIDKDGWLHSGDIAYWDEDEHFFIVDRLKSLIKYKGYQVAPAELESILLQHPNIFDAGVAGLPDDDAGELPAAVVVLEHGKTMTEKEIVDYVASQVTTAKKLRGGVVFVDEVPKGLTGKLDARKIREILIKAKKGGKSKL
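Purified P. pyralis luciferase, 10 nM final, with Km-level 10 uM D-luciferin and 10 uM ATP in 50 mM Tris acetate pH 7.5, 10 mM Mg acetate, 0.01% Tween-20, 0.05% BSA; 6-point qHTS titration about 60 µM downward; luminescence read.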
ELG1 genotox = induces genotoxicity in HEK293T cells with luciferase-tagged ELG1 | HEK293T ELG1-luciferase reporter, luminescence, 16 h | Potency, µM (highest dose often 46 µM), inactives show top-dose activity change, positive = activation, hits mostly activators | 330,000 compounds, 1.3% hits | AID 504466; further: % of control where 0% means no effect; nearly all actives have a fitted effect of over 60% in size
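Genotoxicity was scored as increased ELG1-luciferase reporter signal, measured by ONE-Glo luminescence (30 min, room temperature). Compound or vehicle exposure of the HEK293T reporter cells lasted 16 hr at 37°C.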
* = called active by the depositor; ? = inconclusive; / = no result given; ! = not confirmed by another sample; [ ] = dose if it differs, or a comment. Sampled rows, rich in hits. Any-hit rate of the full collection: about 7.3%. The call rests on the fitted dose curve; in most records, active means well fitted curve in the direction sought with a large enough effect; inconclusive means small, poorly fitted or top-dose-only effect, or another doubt; inactive means no such curve, though single readings can be large; an effect the other way counts as inactive or inconclusive. Potency means the concentration at half of the fitted maximal effect.

SMILES	KinaseGlo FLuc	NPC1 promoter act	SMN2 splice enh	Rab9 prom act	FLuc modulator	ELG1 genotox
COc1cc(C(=O)O)c2ccccc2n1	-0.2%	-4.8%	/	-0.4%	-9.8%	0.4%
COc1cc2nc(SCC(=O)c3ccc(Br)cc3)n3nc(C)nc3c2cc1OC	-2.1%	-3.8%	-6.3%	-6.2%	-1.7%	-0.7%
Cc1ccc(-n2ncc3c(NCc4cccnc4)ncnc32)cc1C	/	2.24µM*	/	?	4.78µM*	9.2µM*
COc1cc(/C=C(\C#N)C(=O)N2CCc3ccccc32)ccc1O	/	-0.6%	/	-7.4%	16.9µM*	0.4%
CCC(=O)N1CCN(c2ccc(NC(=O)c3cc4ccccc4o3)cc2)CC1	-2.4%	0.5%	-28.9%	-2.0%	?	-3.2%
CC(/C=N/NC(=O)c1ccc2nc(C)[nH]c2c1)=C\c1ccccc1	-7.4%	2.1%	16.9%	-1.3%	8.49µM*	-6.0%
CN(C)c1cccc(NC2=CC(=[N+]3CCOCC3)CC(C)(C)C2)c1	8.8%	5.9%	-20.0%	-1.4%	2.6%	-2.9%
O=C(NCc1ccccc1)C12CC3CC(CC(Br)(C3)C1)C2	/	-0.1%	/	-2.2%	-2.0%	0.8%
CCN(CC)c1ccc(/C=N/NC(=O)c2cc(C)nc3ccccc23)cc1	/	2.3%	/	-5.4%	?	12.9%
O=C(NCCCSc1ccccc1)c1cc(Cl)ccc1O	/	-3.4%	/	-10.3%	10.7µM*	?
CC(/C=C/c1ccccc1)=N\NC(=O)CCc1ccccc1	-1.9%	-1.9%	/	-4.8%	2.2%	-0.3%
CCOc1ccc(NC(=O)c2cnsn2)cc1	-3.5%	1.41µM*	?	0.562µM*	6.01µM*	1.46µM*
COc1ccc(-c2cn3nc(SCC(=O)Nc4ccccc4F)ccc3n2)cc1	/	/	/	/	1.07µM*	/
O=C(Nc1ccc2c(c1)OCO2)c1ccc(Cl)nc1	-6.5%	26.0%	27.9%	28.1%	?	?
CCOc1ccc(-n2nnc3c(=O)n(C/C=C/c4ccccc4)cnc32)cc1	1.2%	1.5%	-31.0%	-2.5%	-0.1%	18.9%
CCC1CCCCN1C(=O)CCc1nnc(C2CCCCC2)o1 (stereo not drawn)	-0.1%	14.2%	/	28.3%	?	11.7%
COc1cc(-c2csc(C)n2)ccc1O	1.7%	1.5%	23.7%	-0.2%	-2.7%[2.3 µM]	0.3%
COc1ccc(/C=C2\CCc3ccccc3C2=O)cc1CN1CCOCC1	/	1.8%	/	-1.2%	7.57µM*	?
CC(NC(=O)/C(C#N)=C/c1cccs1)c1ccccc1 (stereo not drawn)	3.8%	-1.8%	-0.6%	-2.7%	-5.6%	-1.5%
COc1ccc(OC)c(/C=N/N(C)c2ccccc2)c1	0.4%	?	?	3.55µM*	10.7µM*	5.8µM*
Oc1ccc(C=Nc2cccc3ncccc23)c(O)c1	2.0%	-2.5%	23.9%	-8.3%	2.3%	-6.5%
CCCN(Cc1cc2cc(OC)ccc2[nH]c1=O)C(=O)c1ccco1	/	-1.4%	/	-2.5%	-2.7%	-4.9%
Cc1sc(NC(=O)c2ccco2)c(CN2CCC(C)CC2)c1C	-4.2%	-0.2%	-13.4%	-3.8%	?	-1.4%
COc1ccc(CCN(C)C(=O)c2cc(-c3ccccc3)nc3ccccc23)cc1OC	/	3.3%	/	18.0%	15.1µM*	-12.3%
O=C1SC(SCc2ccccc2)=N/C1=C\c1ccco1	1.4%	/	-16.9%	/	-17.7%	/
SMILES	KinaseGlo FLuc	NPC1 promoter act	SMN2 splice enh	Rab9 prom act	FLuc modulator	ELG1 genotox
Oc1ccccc1C=Nc1ccccc1-c1nc2ccccc2[nH]1	-1.0%	?	31.6µM*	?	?	?
CCc1cc(C(=O)O)c(NC(=O)c2cc(OC)c(OC)c(OC)c2)s1	2.2%	-1.4%	-32.5%	-1.1%	8.49µM*	?
COc1ccc(-c2noc(-c3ccccc3C(=O)Nc3cccnc3)n2)cc1OC	-1.1%	-0.6%	-16.8%	-2.2%	?	-2.6%
Cc1nc(Cl)sc1C(=O)Nc1ccc(Cl)cc1	-1.8%	-2.3%	-8.5%	1.1%	15.1µM*	2.9%
O=C(O)Cc1sc(Nc2ccccc2Cl)nc1-c1ccccc1	/	/	69.4%	/	3.38µM*	/
N=c1c2c3c(sc2nc2n1CCCCC2)CCCCC3	-1.4%	?	6.4%	?	16.9µM*	?
COc1ccc(/C=N/Nc2nc3ccccc3[nH]2)cc1OC	-5.9%	?	0.8%[1.84 µM]	?	7.57µM*	11.1%
CCCOc1ccccc1-c1nc2c([nH]1)c(=O)[nH]c(=O)n2C	1.7%	-0.8%	28.2µM*	-1.2%	7.3%	?
Cc1cc(C2=NNC(=NC3CC3)SC2)c(C)n1-c1ccccc1	?	-32.1%	-100.9%	-40.1%	0.0757µM*	-9.7%
CCOc1ccc(C(N)=O)cc1OC	3.2%	-3.1%	26.2%	-5.0%	-2.7%	0.2%
Cc1cc(Cl)c(S(=O)(=O)Nc2ccon2)cc1OCC(=O)NC1CCCCC1	2.6%	0.3%	-8.8%	-2.4%	0.8%	-3.0%
Cc1nnc(N/N=C/c2cccc(OCc3ccc(Cl)c(Cl)c3)c2)n1N	-1.8%	20.7%	3.8%[1.84 µM]	?	16.9µM*	5.1%
Cc1cc(Cl)ccc1NC(=O)c1ccc2c(c1)OCO2	/	2.24µM*	/	3.55µM*	12µM*	?
Cc1ccc(NC(=O)/C(C#N)=C/c2cccs2)c(C)c1	4.3%	2µM*	12.6µM*	3.55µM*	-15.3%	?
COc1ccc(CC(=O)Nc2cccc(-c3nnc(-c4ccco4)o3)c2)cc1	-4.6%	0.4%	-18.0%	1.7%	-8.5%	-7.9%
C=CCN1C=CC(=C/C=C(/C#N)C(=O)OCC)C=C1	-4.5%	2.51µM*	1.41µM*	2µM*	2.39µM*	7.31µM*
Cc1ccc(SCC(=O)Nc2ccc(-c3nnc(-c4ccco4)o3)cc2)cc1	-7.1%	2.51µM*	?	3.55µM*	3.1%	?
CN(C)c1ccc(N2C(=NC(=O)CC3CCCCC3)SC3CS(=O)(=O)CC32)cc1 (stereo not drawn)	/	-2.7%	/	-8.4%	0.1%	0.3%
Cn1c(SCC(=O)N2CCOCC2)nc2cccnc21	/	0.2%	/	-16.7%	-0.9%	1.2%
COc1cccc(-c2cc(C(=O)Nc3cccnc3)c3ccccc3n2)c1	/	-0.2%	/	3.8%	26.9µM*	-14.1%
Cc1c(CC(=O)Nc2ccc(Cl)cc2)sc2ccc(Cl)cc12	/	-3.9%	/	-7.0%	-0.8%	-1.0%
COc1ccc(-c2cc(C(=O)N/N=C/c3cccnc3)c3cc(C)cc(C)c3n2)cc1	/	-7.1%	/	-1.9%	7.57µM*	-4.8%
CCOC(=O)C1(Cc2ccccc2)CCCN(CCO)C1 (stereo not drawn)	4.1%	-5.2%	/	-10.4%	1.1%	-3.7%
Cc1nonc1C1CCCN1C(=O)c1cc(COc2ccc(F)cc2F)on1 (stereo not drawn)	-2.8%	?	/	2.24µM*	9.53µM*	?
O=C(c1cccc(-c2nnc(-c3ccccc3)o2)c1)N1CCCCC1	-5.0%	?	14.1µM*	?	16.9µM*	?
Cc1nc2ccccc2nc(=O)c1NNc1ccccc1	-1.1%	?	11.2µM*	?	?	9.2µM*!
COC(=O)c1ccc2c(=O)n(Cc3ccc(C(=O)NC4CCCC4)cc3)c(=S)[nH]c2c1	-2.3%	-0.2%	-0.8%	2.4%	-1.9%	9.3%
CC(=O)Nc1ccc(S(=O)(=O)N(C#N)c2nc(C)cc(C)n2)cc1	/	-3.8%	/	-6.7%	-15.4%	1.7%
